# This is part of a sample that, as a whole, favours compounds with a hit. Of some 79,000 tested, about 15% had one in any assay. Unmarked numbers belong to inactive results. The source made the active and inactive calls. Rule as the data show it: active = growth inhibition above about 70%; inactive = the rest.
# Test: NCI Yeast Anticancer Drug Screen. Data for the rad14 strain (AID 159);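 also: 0% = growth of vehicle-treated control cultures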
# Conditions: S. cerevisiae rad14 strain growth inhibition, stronger effect = higher value
# Procedure: Growth inhibition of yeast strains with defined genetic alterations is measured as a screen for potential anti-cancer activity. Selected strains with alterations in DNA damage repair or cell cycle control were exposed to compounds and growth inhibition was measured relative to vehicle treated controls. The strain used in this assay is rad14
Structure (SMILES),growth inhibition (at 1.2 µM) [%],growth inhibition (at 3.7 µM) [%],growth inhibition (at 11.0 µM) [%],growth inhibition (at 33.0 µM),growth inhibition (at 100.0 µM)
OC(c1ccc(Br)cc1)C(Cl)(Cl)Cl (stereo not given),-23,-16,-7,84% (active),98% (active)
O=C(O)CCCOc1cc(Cl)c(Cl)cc1Cl,-13,-4,-4,17%,81% (active)
CN(C)CCSC1=Nc2ccc(Cl)cc2C(c2ccccc2Cl)=NC1,0,4,17,45%,75% (active)
CC12CCC(C1)C(C)(C)C2OC(=O)c1ccccc1N (stereo not given),7,2,-6,4%,17%
CCC(=O)OC1CCn2c1nc1c2C(=O)C(C)=C(N2CC2)C1=O (stereo not given),8,7,14,38%,79% (active)
CNCC(O)c1ccc(O)c(O)c1.[Pt].c1ccc([PH+](c2ccccc2)c2ccccc2)cc1.c1ccc([PH+](c2ccccc2)c2ccccc2)cc1,-1,-3,4,98% (active),96% (active)
CC1=C(N2CC2)C(=O)c2ccccc2C1=O,2,3,14,32%,92% (active)
O=S(=O)(O)/C(=C\c1ccccc1)c1ccccc1 (tested in a mixture with another compound),0,0,2,-7%,3%
